Assay results published in PubChem BioAssay (EPA / NIEHS).
Where “and” joins values, the source holds several entries; their conditions need not be identical. Equal entries are not always repeated. Records with an inconclusive call do not appear. Calls of active or inactive are those of the source. The calls were made as follows, unless noted: active = hit-call score of the fitted dose curve at least 0.9, where 1 is the maximum; inconclusive = response in the unintended direction; inactive = score below 0.9.

Experiments:
[1] = molecular target: human Peroxisome Proliferator-activated Receptor alpha (PPARa), PPARA (gene 5465) (UniProt Q07869); assay: ATG_PPARa_TRANS: Attagene TRANS-FACTORIAL HepG2 Assay for human Peroxisome Proliferator-activated Receptor alpha (PPARa) (AID 2283001);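 as to AC50: potency for gain of reporter signal over DMSO so agonist or activator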
Summary of the method: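 Measures transcriptional activity of an exogenous chimeric PPARa-Gal4 protein in transiently transfected HepG2 cells after 24 h dosing. Reporter mRNA quantified via RT-PCR and capillary electrophoresis; DMSO served as negative control.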

[2] = molecular target: Nuclear receptor subfamily 1 group I member 2 (Homo sapiens) (UniProt O75469); assay: ATG_PXR_TRANS: Attagene TRANS-FACTORIAL HepG2 Assay for human Pregnane X Receptor (PXR) (AID 2283008)
Summary of the method: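 HepG2 cells transiently transfected with multiple reporter units, here a PXR-GAL4 chimera driving a GAL4-UAS reporter; 24 h compound exposure. Reporter mRNA measured by RT-PCR, FAM labelling and capillary electrophoresis; gain of signal fitted against DMSO baseline.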

[3] = molecular target: human RAR-related Orphan Receptor beta (RORb), RORB (gene 6096) (UniProt Q92753); assay: ATG_RORb_TRANS: Attagene TRANS-FACTORIAL HepG2 Assay for human RAR-related Orphan Receptor beta (RORb) (AID 2283010)
Summary of the method: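 In this TRANS-format test, human HepG2 cells express chimeric NR-Gal4 fusion proteins driving GAL4-UAS reporters. After 24 h dosing, reporter transcripts are measured by fluorescent RT-PCR/capillary electrophoresis, with DMSO as negative control.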

[4] = molecular target: Peroxisome proliferator-activated receptor gamma (Homo sapiens) (UniProt P37231); assay: ATG_PPARg_TRANS: Attagene TRANS-FACTORIAL HepG2 Assay for human Peroxisome Proliferator-activated Receptor-gamma (PPARg) (AID 2283007)
Summary of the method: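 Transient transfection of HepG2 with GAL4-UAS-driven reporter units; chemical dosing 24 h; total RNA → oligo(dT) RT → PCR with reporter primers → 6-FAM primer extension → HpaI digest 2 h 37 C → capillary electrophoresis. Positive direction vs DMSO.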

[5] = molecular target: human RAR-related Orphan Receptor gamma (RORg), RORC (gene 6097) (UniProt P51449); assay: ATG_RORg_TRANS: Attagene TRANS-FACTORIAL HepG2 Assay for human RAR-related Orphan Receptor gamma (RORg) (AID 2283011)
Summary of the method: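 HepG2 cells transiently transfected with GAL4-UAS reporter units and chimeric RORg-Gal4 construct; after 24 h chemical exposure, reporter mRNA measured by RT-PCR with fluorescent capillary electrophoresis, gain of signal fitted against DMSO.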

[6] = molecular target: human Peroxisome Proliferator-activated Receptor delta (PPARd), PPARD (gene 5467) (UniProt Q03181); assay: ATG_PPARd_TRANS: Attagene TRANS-FACTORIAL HepG2 Assay for human Peroxisome Proliferator-activated Receptor delta (PPARd) (AID 2283002)
Summary of the method: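 Fluorescence from capillary electrophoresis of labelled RT-PCR reporter fragments gives the signal; DMSO sets baseline. Cells: HepG2 transiently carrying GAL4-UAS reporter units plus chimeric nuclear receptor-Gal4 proteins, exposed to chemicals for 24 h.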

[7] = read-out: Intercellular Adhesion Molecule 1 (ICAM1), ICAM1 (gene 3383); assay: BSK_3C_ICAM1: BioMAP Diversity Plus: 3C Assay for Intercellular Adhesion Molecule 1 (ICAM1) Biomarker Activity (AID 2283003; active = hit-call score of the fitted dose curve at least 0.9, where 1 is the maximum; inactive = score below 0.9); settings: primary human endothelial cells (HUVEC); actives raise or lower the signal
Summary of the method: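 Human vascular endothelial primary cells, 3C conditions, 24 h treatment. ICAM-1 by ELISA.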

[8] = BSK_3C_Proliferation: Cell Proliferation Assessment in the BioMAP Diversity Plus: 3C Assay (AID 2283006; active = hit-call score of the fitted dose curve at least 0.9, where 1 is the maximum; inactive = score below 0.9;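 as to AC50: potency may reflect either rise or fall in cell number versus DMSO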); settings: primary human endothelial cells (HUVEC)
Summary of the method: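 Proliferation of human vascular endothelial primary cells after 48 h dosing, quantified as SRB-stained protein at 560 nm relative to DMSO.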

[9] = molecular target: human Retinoic Acid Receptor gamma (RARg), RARG (gene 5916) (UniProt P13631); assay: ATG_RARg_TRANS: Attagene TRANS-FACTORIAL HepG2 Assay for human Retinoic Acid Receptor gamma (RARg) (AID 2283009)
Summary of the method: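 HepG2, RARg-GAL4 TRANS system, 24 h exposure; reporter mRNA by RT-PCR + CE fluorescence; increase over DMSO.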

[10] = molecular target: Retinoic acid receptor alpha (Homo sapiens) (UniProt P10276); assay: ATG_RARa_TRANS: Attagene TRANS-FACTORIAL HepG2 Assay for human Retinoic Acid Receptor alpha (RARa) (AID 2283005)
Summary of the method: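 HepG2 transiently transfected with multiplex GAL4-UAS reporter units including a human RARa–GAL4 chimera; 24 h compound exposure. Reporter mRNA quantified by RT-PCR, 6-FAM labeling and capillary electrophoresis; gain of signal versus DMSO.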

Chain of human RAR-related Orphan Receptor beta (RORb), RORB (gene 6096) (Q92753 whole entry, looked up, the tested form may be a part): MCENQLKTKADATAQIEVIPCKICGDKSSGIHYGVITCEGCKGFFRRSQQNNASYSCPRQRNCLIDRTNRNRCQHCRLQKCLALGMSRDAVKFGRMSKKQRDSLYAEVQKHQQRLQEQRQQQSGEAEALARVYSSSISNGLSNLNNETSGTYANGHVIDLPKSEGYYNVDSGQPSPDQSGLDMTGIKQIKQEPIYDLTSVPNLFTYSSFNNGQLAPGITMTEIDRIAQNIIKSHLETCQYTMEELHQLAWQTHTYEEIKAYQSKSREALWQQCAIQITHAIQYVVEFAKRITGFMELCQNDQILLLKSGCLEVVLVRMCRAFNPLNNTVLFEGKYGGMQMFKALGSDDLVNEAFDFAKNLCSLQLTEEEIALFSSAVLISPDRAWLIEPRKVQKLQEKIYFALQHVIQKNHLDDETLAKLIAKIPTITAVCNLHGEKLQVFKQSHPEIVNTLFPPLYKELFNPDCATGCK
Chain of human Peroxisome Proliferator-activated Receptor delta (PPARd), PPARD (gene 5467) (Q03181 whole entry, looked up, the tested form may be a part): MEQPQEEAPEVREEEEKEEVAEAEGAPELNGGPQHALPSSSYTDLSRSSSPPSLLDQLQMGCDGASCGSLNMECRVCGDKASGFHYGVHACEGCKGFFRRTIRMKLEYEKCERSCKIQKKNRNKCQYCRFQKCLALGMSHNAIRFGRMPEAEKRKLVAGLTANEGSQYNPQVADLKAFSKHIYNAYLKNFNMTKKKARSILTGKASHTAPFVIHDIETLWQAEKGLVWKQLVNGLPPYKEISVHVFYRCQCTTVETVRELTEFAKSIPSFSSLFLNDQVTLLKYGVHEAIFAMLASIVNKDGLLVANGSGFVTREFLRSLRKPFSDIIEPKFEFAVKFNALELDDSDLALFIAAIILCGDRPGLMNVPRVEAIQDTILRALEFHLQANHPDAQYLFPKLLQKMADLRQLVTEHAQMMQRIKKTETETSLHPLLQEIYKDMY
Chain of human RAR-related Orphan Receptor gamma (RORg), RORC (gene 6097) (P51449 whole entry, looked up, the tested form may be a part): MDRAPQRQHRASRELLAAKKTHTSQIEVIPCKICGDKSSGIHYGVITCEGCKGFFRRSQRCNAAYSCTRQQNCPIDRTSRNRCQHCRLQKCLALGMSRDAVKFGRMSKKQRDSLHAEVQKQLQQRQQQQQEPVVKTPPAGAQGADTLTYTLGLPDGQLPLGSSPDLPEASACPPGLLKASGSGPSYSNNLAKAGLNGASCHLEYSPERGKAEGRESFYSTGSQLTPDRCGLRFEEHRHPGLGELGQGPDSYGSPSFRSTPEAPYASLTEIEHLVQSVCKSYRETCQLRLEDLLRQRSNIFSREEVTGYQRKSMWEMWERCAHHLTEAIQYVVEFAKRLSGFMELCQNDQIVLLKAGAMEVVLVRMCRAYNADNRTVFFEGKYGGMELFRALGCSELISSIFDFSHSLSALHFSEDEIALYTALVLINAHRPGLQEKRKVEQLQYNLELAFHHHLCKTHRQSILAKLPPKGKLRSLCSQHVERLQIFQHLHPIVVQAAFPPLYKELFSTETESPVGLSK
Chain of Peroxisome proliferator-activated receptor gamma (Homo sapiens) (P37231 whole entry, looked up, the tested form may be a part): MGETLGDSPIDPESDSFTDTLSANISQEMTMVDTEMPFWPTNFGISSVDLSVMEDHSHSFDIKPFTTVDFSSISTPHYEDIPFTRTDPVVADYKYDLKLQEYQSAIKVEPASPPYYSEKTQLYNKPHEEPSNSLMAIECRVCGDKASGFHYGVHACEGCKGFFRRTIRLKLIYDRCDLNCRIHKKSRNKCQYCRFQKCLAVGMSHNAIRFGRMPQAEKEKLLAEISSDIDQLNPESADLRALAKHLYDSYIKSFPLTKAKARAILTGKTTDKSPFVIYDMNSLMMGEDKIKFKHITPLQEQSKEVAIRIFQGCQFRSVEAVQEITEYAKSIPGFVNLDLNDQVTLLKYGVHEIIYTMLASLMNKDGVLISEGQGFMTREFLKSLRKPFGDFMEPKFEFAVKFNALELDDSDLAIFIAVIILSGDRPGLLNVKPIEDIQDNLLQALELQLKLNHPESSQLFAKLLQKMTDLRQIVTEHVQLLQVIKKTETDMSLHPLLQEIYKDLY
Chain of Nuclear receptor subfamily 1 group I member 2 (Homo sapiens) (O75469 whole entry, looked up, the tested form may be a part): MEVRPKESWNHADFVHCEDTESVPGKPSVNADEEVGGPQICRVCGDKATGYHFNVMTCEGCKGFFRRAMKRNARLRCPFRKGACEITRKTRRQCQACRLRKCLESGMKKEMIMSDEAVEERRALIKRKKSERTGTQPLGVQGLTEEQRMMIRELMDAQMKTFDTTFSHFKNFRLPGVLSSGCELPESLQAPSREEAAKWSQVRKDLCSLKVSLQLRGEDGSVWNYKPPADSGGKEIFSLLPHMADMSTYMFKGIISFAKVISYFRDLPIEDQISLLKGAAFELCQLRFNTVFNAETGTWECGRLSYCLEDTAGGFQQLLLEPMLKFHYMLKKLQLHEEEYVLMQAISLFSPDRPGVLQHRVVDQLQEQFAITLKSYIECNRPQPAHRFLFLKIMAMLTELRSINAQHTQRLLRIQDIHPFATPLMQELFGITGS
Chain of human Peroxisome Proliferator-activated Receptor alpha (PPARa), PPARA (gene 5465) (Q07869 whole entry, looked up, the tested form may be a part): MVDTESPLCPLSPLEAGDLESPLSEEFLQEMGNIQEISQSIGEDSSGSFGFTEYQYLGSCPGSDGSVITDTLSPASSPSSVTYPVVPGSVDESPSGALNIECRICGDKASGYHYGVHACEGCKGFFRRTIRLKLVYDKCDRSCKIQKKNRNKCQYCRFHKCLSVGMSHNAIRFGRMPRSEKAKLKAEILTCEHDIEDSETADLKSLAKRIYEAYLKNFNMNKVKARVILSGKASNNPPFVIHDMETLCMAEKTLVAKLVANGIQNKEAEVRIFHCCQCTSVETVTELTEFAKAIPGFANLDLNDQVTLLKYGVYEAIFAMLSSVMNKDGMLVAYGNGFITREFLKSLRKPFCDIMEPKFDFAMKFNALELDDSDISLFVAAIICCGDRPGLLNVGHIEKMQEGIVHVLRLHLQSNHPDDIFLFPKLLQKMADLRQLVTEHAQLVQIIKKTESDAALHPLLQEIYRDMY
Chain of human Retinoic Acid Receptor gamma (RARg), RARG (gene 5916) (P13631 whole entry, looked up, the tested form may be a part): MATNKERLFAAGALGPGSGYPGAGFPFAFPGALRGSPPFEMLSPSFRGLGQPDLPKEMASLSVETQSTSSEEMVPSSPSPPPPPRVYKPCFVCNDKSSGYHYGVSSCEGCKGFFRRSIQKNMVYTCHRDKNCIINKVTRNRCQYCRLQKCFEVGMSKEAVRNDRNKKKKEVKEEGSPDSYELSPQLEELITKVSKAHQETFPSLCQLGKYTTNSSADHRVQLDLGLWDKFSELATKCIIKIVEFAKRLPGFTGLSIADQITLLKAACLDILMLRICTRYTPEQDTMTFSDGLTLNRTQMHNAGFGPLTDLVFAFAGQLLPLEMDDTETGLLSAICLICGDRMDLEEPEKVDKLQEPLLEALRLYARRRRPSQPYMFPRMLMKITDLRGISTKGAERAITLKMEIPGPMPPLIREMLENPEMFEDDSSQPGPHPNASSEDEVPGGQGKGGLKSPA
Chain of Retinoic acid receptor alpha (Homo sapiens) (P10276 whole entry, looked up, the tested form may be a part): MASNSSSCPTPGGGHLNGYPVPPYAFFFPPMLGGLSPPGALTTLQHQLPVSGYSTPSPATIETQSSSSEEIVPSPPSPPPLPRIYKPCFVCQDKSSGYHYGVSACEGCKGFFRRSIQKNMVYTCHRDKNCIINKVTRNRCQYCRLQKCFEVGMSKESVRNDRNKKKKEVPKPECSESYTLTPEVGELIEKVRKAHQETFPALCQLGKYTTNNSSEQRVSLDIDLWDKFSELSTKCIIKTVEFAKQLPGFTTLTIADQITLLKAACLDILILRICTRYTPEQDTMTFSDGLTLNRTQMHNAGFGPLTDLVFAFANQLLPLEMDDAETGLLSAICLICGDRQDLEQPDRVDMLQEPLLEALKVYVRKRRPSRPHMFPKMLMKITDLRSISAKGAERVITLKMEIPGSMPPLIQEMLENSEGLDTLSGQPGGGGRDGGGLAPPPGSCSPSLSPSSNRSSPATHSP

For `Cc1ccc(C=O)cc1`, the outcome [1] was “inactive”, the outcome [2] was “inactive” and the outcome [3] was “inactive”.

For `O=C(O)Cc1cccc2ccccc12`, the outcome [1] was “inactive”, the AC50 [4] was 69 µM (active) and the outcome [2] was “inactive”. The outcome [3] was “inactive” and the outcome [5] was “inactive”.

In the case of `CC(C)(C)c1n[nH]c(=S)n(N)c1=O`, the outcome [1] is reported as “inactive” and the outcome [2] is reported as “inactive”.

In the case of `Cc1cccc(C)c1C`, the outcome [1] is reported as “inactive”, the outcome [4] is reported as “inactive” and the outcome [3] is reported as “inactive”. For the same compound, the outcome [5] was “inactive”.

In the case of `CC(=O)Nc1ccc(CC(=O)O)cc1`, the outcome [1] is reported as “inactive”, the outcome [4] is reported as “inactive” and the outcome [3] is reported as “inactive”.

With `CC(C#N)(CCC(=O)O)N=NC(C)(C#N)CCC(=O)O` (centres undefined) the outcome [1] was “inactive”, the outcome [2] was “inactive” and the outcome [3] was “inactive”.

In the case of `O=C1NC(=O)c2ccccc21`, the outcome [1] is reported as “inactive”, the outcome [4] is reported as “inactive” and the outcome [3] is reported as “inactive”. For the same compound, the outcome [5] was “inactive”.

In the case of `c1ccc2sc(SN(C3CCCCC3)C3CCCCC3)nc2c1`, the outcome [6] is reported as “inactive”, the outcome [7] is reported as “inactive” and the AC50 [8] is reported as 8.86 µM (active). For the same compound, the outcome [4] was “inactive”, the AC50 [2] was 0.629 µM (active) and the outcome [3] was “inactive”.

With `Nc1ccc(S(N)(=O)=O)cc1` the outcome [1] was “inactive” and the outcome [2] was “inactive”.

In the case of `CCCCC/C=C/C=C/C=O`, the outcome [6] is reported as “inactive”, the AC50 [7] is reported as 32.8 µM (active) and the AC50 [8] is reported as 20 µM (active). The AC50 [4] was 9.8 µM (active), the outcome [2] was “inactive” and the outcome [3] was “inactive”.

For `CSc1nnc(C(C)(C)C)c(=O)[nH]1`, the outcome [1] was “inactive”, the outcome [4] was “inactive” and the outcome [2] was “inactive”. For the same compound, the outcome [5] was “inactive”.

For `CCCC(=O)c1cc(O)c(O)cc1O`, the outcome [1] was “inactive”, the outcome [4] was “inactive” and the outcome [2] was “inactive”. The outcome [5] was “inactive”.

For `CC1CCC(C(C)(C)O)CC1` (centres undefined), the outcome [1] was “inactive”, the outcome [2] was “inactive” and the outcome [3] was “inactive”. The outcome [5] was “inactive”.

In the case of `CCN(CC)CCOC(=O)c1ccc(N)cc1`, the outcome [1] is reported as “inactive”, the outcome [4] is reported as “inactive” and the outcome [3] is reported as “inactive”.

In the case of `O=C(COc1ccc(Cl)cc1)N1CCN(Cc2ccc3c(c2)OCO3)CC1`, the outcome [1] is reported as “inactive” and the outcome [2] is reported as “inactive”.

In the case of `C=CC(=O)OCCn1c(=O)n(CCOC(=O)C=C)c(=O)n(CCOC(=O)C=C)c1=O`, the AC50 [1] is reported as 8.62 µM (active), the AC50 [4] is reported as 8.83 µM (active) and the outcome [2] is reported as “inactive”. For the same compound, the outcome [5] was “inactive”.

For `Cc1c(N(C)C)c(=O)n(-c2ccccc2)n1C`, the outcome [1] was “inactive”, the outcome [2] was “inactive” and the outcome [3] was “inactive”.

For `CC1CCC2CC1C2(C)C` (centres undefined), the outcome [1] was “inactive”, the outcome [2] was “inactive” and the outcome [5] was “inactive”.

For `CC(C)CCCCCCCOC(=O)c1ccc(C(=O)OCCCCCCCC(C)C)c(C(=O)OCCCCCCCC(C)C)c1`, the outcome [1] was “inactive”, the outcome [4] was “inactive” and the outcome [2] was “inactive”. For the same compound, the outcome [3] was “inactive” and the outcome [5] was “inactive”.

For `CCCCO`, the outcome [1] was “inactive”, the outcome [2] was “inactive” and the outcome [3] was “inactive”.

With `S=C(S)NCCNC(=S)S` the outcome [1] was “inactive”, the outcome [4] was “inactive” and the outcome [5] was “inactive”.

For `C/C=C(\C)C(=O)OCc1ccccc1`, the outcome [1] was “inactive”, the outcome [4] was “inactive” and the outcome [2] was “inactive”. For the same compound, the outcome [5] was “inactive”.

For `CC(C)[C@@H]1CC[C@@H](C)CC1=O`, the outcome [1] was “inactive”, the outcome [2] was “inactive” and the outcome [3] was “inactive”.

With `O=C1OC2(c3cc(Br)c(O)c(Br)c3Oc3c2cc(Br)c(O)c3Br)c2c(Cl)c(Cl)c(Cl)c(Cl)c21` the outcome [6] was “inactive”, the AC50 [7] was 7.39 µM (active) and the AC50 [8] was 8.03 µM (active). The AC50 [4] was 34.7 µM (active), the AC50 [2] was 4.84 µM (active) and the outcome [3] was “inactive”.

In the case of `O=CCCc1ccccc1`, the outcome [1] is reported as “inactive”, the AC50 [2] is reported as 28.4 µM (active) and the outcome [9] is reported as “inactive”.

With `CCCCCCCCCCCCN` the outcome [1] was “inactive”, the outcome [3] was “inactive” and the outcome [5] was “inactive”.

For `CCCCCCCCCCN`, the outcome [6] was “inactive”.

For `CC(=O)[C@H]1CC[C@H]2[C@@H]3CC=C4C[C@@H](O)CC[C@]4(C)[C@H]3CC[C@]12C`, the outcome [6] was “inactive”, the outcome [7] was “inactive” and the AC50 [8] was 7.47 µM (active) and 6.54 µM (active). For the same compound, the outcome [4] was “inactive” and the AC50 [2] was 4.3 µM (active).

With `NC(=O)NC1NC(=O)NC1=O` (centres undefined) the outcome [1] was “inactive” and the outcome [2] was “inactive”.

In the case of `OCc1cccnc1`, the outcome [1] is reported as “inactive”, the outcome [2] is reported as “inactive” and the outcome [3] is reported as “inactive”.

In the case of `CCOC(=O)c1ccccc1OC`, the outcome [6] is reported as “inactive”, the outcome [4] is reported as “inactive” and the outcome [2] is reported as “inactive”. The outcome [9] was “inactive”.

With `CCC(=O)OCc1ccccc1` the outcome [6] was “inactive”, the outcome [7] was “inactive” and the outcome [8] was “inactive”. The outcome [2] was “inactive” and the outcome [3] was “inactive”.

With `ClCCCl` the outcome [6] was “inactive”, the outcome [4] was “inactive” and the outcome [2] was “inactive”. For the same compound, the outcome [3] was “inactive” and the outcome [5] was “inactive”.

For `CC1CC(OC(=O)c2ccccc2O)CC(C)(C)C1` (centres undefined), the outcome [6] was “inactive”, the outcome [10] was “inactive” and the outcome [4] was “inactive”. The outcome [2] was “inactive”, the outcome [9] was “inactive” and the outcome [5] was “inactive”.

With `COc1cc(C(C)(C)C)c(O)c(C(C)(C)C)c1` the outcome [6] was “inactive”, the outcome [4] was “inactive” and the outcome [2] was “inactive”.
